Pf growth 96h: Primary qHTS for delayed death inhibitors of the malarial parasite plastid, 96 hour incubation. P. falciparum luciferase reporter growth, 96 h. Potency, µM (top dose mostly 28.7 µM), without a hit: at the top dose activity change, negative = inhibition, most hits filed as inhibitors. 320,000 compounds, 6.9% hits. AID 504834, 2011; further: potency means the concentration at half of the fitted maximal effect; on the % scale 0 is the no-effect control and ±100 the full control effect
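P. falciparum expressing integrated firefly luciferase, in erythrocytes at 2% hematocrit, 0.05% parasitemia, incubated with compounds 96 h at 37 C, 5% CO2. Growth inhibition read as loss of luminescence; two-generation exposure targets delayed-death apicoplast inhibitors.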
Pf growth 48h: Primary qHTS for delayed death inhibitors of the malarial parasite plastid, 48 hour incubation; P. falciparum luciferase growth in erythrocytes, 48 h; Potency, µM (top dose mostly 28.7 µM), inactives show at the highest dose activity change, negative = inhibition, usual class: inhibitors; 310,000 compounds, 5.9% hits; AID 504832, 2011; further: potency means the concentration at half of the fitted maximal effect; on the % scale 0 is the no-effect control and ±100 the full control effect
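Growth was read as firefly luciferase luminescence after a 48 h, 37 C, 5% CO2 exposure of compounds to reporter-bearing P. falciparum cultures (0.1% parasitemia, 2% hematocrit final) in Albumax-supplemented RPMI 1640.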
Cycloheximide cs: Cycloheximide Counterscreen for Small Molecule Inhibitors of Shiga Toxin; cell reporter, cycloheximide protein synthesis inhibition counterscreen; max response, %; 300,000 compounds, 12% hits; in the data active means max response mostly above about 13%, no sharp cut-off; inactive means mostly below about 14%; further: read at 38.3 µM for the half of the compounds with a filed dose; 0% is about no effect
NS1 inh: qHTS Assay for Inhibitors of Influenza NS1 Protein Function | Potency, µM (doses to about 46.1 µM), without a hit: at the top dose activity, positive = more growth | 270,000 compounds, 0.4% hits | AID 2326, 2010; calls by dose curve; further: potency means the concentration at half of the fitted maximal effect; actives are rising curves; nearly all actives have a fitted effect of over 50% in size
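Compounds were scored for reversing the slow growth caused by influenza A NS1 in S. cerevisiae, measured by optical density at 600 nm. Assay medium contained 2% galactose at pH 6.0; NS1-free yeast of the same strain were the positive control.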
SARS PLpro yeast: qHTS of Yeast-based Assay for SARS-CoV PLP. S. cerevisiae expressing SARS-CoV PLpro, growth rescue. Potency, µM (titrated, usually from 32.9 µM), without a hit: top-dose activity, positive = growth rescue, most hits filed as activators. 330,000 compounds, 0.19% hits. AID 485353, 2010; calls by dose curve; further: potency means the concentration at half of the fitted maximal effect; 0% is about no effect; nearly all actives have a fitted effect of over 55% in size
Shiga toxin inh: A qHTS for Small Molecule Inhibitors of Shiga Toxin; Vero cells, Shiga toxin protein synthesis inhibition reporter; inhibition, % at 38.7 µM; 290,000 compounds, 9.2% hits; in the data active means inhibition mostly above about 28%, no sharp cut-off; inactive means mostly below about 43%; further: 0% is about no effect
Starred values were filed as active, the others as inactive; i = inactive; ? = inconclusive; · = no result given. Hits are enriched below; roughly 21% of the tested compounds scored in any of these assays. Unless noted, the call rests on the fitted dose curve; in most records, active means well fitted inhibition curve with a large enough effect; inconclusive means small, poorly fitted or top-dose-only effect, or another doubt; inactive means no such curve, though single readings can be large or run the other way.

SMILES	Pf growth 96h	Pf growth 48h	Cycloheximide cs	NS1 inh	SARS PLpro yeast	Shiga toxin inh
CCN1C(=O)[C@H]2[C@@H](c3ccc(-c4ccc5c(c4)OCO5)c(OC)c3)N[C@@](CC(C)C)(C(=O)OC)[C@H]2C1=O	13.1µM*	6.57µM*	·	·	-2.4%	·
CCN(CC)CCNC(=O)c1ccc(NC(=O)c2cccc(S(=O)(=O)N3CCc4ccccc43)c2)cc1	1.04µM*	0.738µM*	·	·	2.2%	·
Cc1ccc(CSC(N)=Nc2ccccc2)cc1C	·	·	·	-3.1%	·	·
C=CCOC(/C=C/c1ccccc1)C[Si](C)(C)C (stereo unspecified)	·	·	13.5	·	·	-1.2
CC(=O)N(Cc1ccco1)c1nc(C(=O)Nc2ccc(Cl)cc2)c(C)s1	-3.0%	-7.9%	45.6*	-8.0%	-12.4%	95.1*
COc1ccccc1C(=O)OCC(=O)Nc1ccc(Cl)cn1	0.0%	29.0%	27.3*	·	-3.2%	15.3
CCOc1ccccc1Nc1nc(-c2sc(NC(=O)c3ccccc3)nc2C)cs1	?	7.38µM*	12.2	?	7.5%	-12.7
N#CC/C(N)=N/Nc1nc2ccccc2nc1Cc1ccccc1	?	4.65µM*	-8.3	?	0.4%	-12.4
COC(=O)[C@@]1(Cc2ccc(OC)cc2)[C@H]2c3cc(C(=O)N(C)C)n(CCc4ccc(OC)c(Br)c4)c3C[C@H]2CN1C(=O)c1ccccc1	2.08µM*	2.08µM*	-2.9	?	11.2%	-12.8
COc1ccc2[nH]c3c(N4CCC(O)(c5cccc(C(F)(F)F)c5)CC4)ncnc3c2c1	2.33µM*	14.7µM*	-3.4	10.0%	-4.7%	-3.5
CC[N+]1(C)CCC(=C2c3ccccc3CC(=O)c3sccc32)CC1 (stereo unspecified)	11.7µM*	?	-3.3	-0.1%	-4.5%	-7.6
Cn1c(CCNC(=O)C(C)(C)C)nc2ccccc21	5.4%	21.1%	2.2	0.6%	1.1%	-13.0
COCCn1c(SCC(=O)Nc2sccc2C(N)=O)nnc1-c1ccncc1	?	15.3%	-4.8	·	0.7%	-1.5
Cc1noc(/C=C/N(C)C)c1S(=O)(=O)N1CCCC(C(=O)N2CCCCC2)C1 (stereo unspecified)	-5.1%	9.28µM*	-1.6	27.6%	8.0%	-3.2
COc1ccccc1CN(C(=O)CCl)C(C(=O)NC1CCCCC1)c1ccncc1 (stereo unspecified)	?	?	-1.5	10.0%	-2.4%	-10.9
C[C@H](Br)CN(C[C@H](C)Br)c1ccc2c(c1)Cc1ccccc1-2	·	·	·	-12.9%	·	·
O=C1CSC(c2ccccc2)N1CC(O)c1ccc([N+](=O)[O-])cc1 (stereo unspecified)	i	-9.8%	5.6	·	-1.7%	3.7
CCOC(=O)c1nn(-c2ccccc2)c(=O)c2c(N)scc12	2.6%	-14.0%	-4.8	6.9%	-4.8%	9.1
N#Cc1ccc(Oc2cnccn2)cc1	-4.5%	·	-2.4	3.6%	-0.8%	10.3
COC(=O)C1=CN(Cc2ccc(OC)c(OC)c2)C=C(C(=O)OC)C1c1cccc(F)c1	10.4µM*	9.28µM*	-3.9	?	-2.3%	-2.0
COc1cccc(OCc2nc3ncc(Br)cc3[nH]2)c1	?	33.5%	16.9*	-5.1%	-1.0%	31.3
Cc1cc(C)c(-n2nnnc2SCC(=O)c2cc3ccccc3o2)c(C)c1	?	?	-0.2	9.5%	-1.3%	8.0
Cn1cc(Cl)c(C(=O)OCC(=O)c2ccccc2)n1	13.1µM*	30.2%	27.4*	0.0%	0.2%	36.0*
c1cn2c(Nc3ccc4c(c3)OCCO4)c(-c3ccc(N4CCOCC4)cc3)nc2cn1	?	?	24.0*	4.8%	-1.5%	52.7*
Cc1cccc(C)c1NC(=O)C(c1cccs1)N(Cc1ccco1)C(=O)Cn1nnc2ccccc21 (stereo unspecified)	·	6.57µM*	-2.7	-25.9%	4.0%	0.5
SMILES	Pf growth 96h	Pf growth 48h	Cycloheximide cs	NS1 inh	SARS PLpro yeast	Shiga toxin inh
Cc1ccc(OCC(=O)Nc2cnn(CCCC(=O)O)c2)c([N+](=O)[O-])c1	49.7%	-42.0%	-3.6	·	1.4%	1.9
CC/C(=N\Nc1ccccc1[N+](=O)[O-])c1ccc(O)cc1	-10.1%	23.8%	23.1*	-5.7%	-1.5%	58.3*
COc1ccc(S(=O)(=O)N(C)C[C@H]2Oc3ccc(NC(=O)NC4CCCCC4)cc3C(=O)N([C@H](C)CO)C[C@@H]2C)cc1	·	·	·	·	6.7%	·
CN(C)c1ccc(/C=C/C(=O)c2c(O)c3ccccc3oc2=O)cc1	94.0%	117.9%	8.6	-2.8%	1.3%	19.8
Cc1ccc(C)c(CN2CCC(CNC(=O)Nc3ccc(Br)cc3F)CC2)c1	-13.1%	13.1µM*	4.7	-0.2%	-2.4%	-9.8
COc1ccc(S(=O)(=O)Nc2ccc3c(c2)n(C)c(=O)n3C)cc1	32.4%	-7.6%	-0.8	0.6%	24.0%	10.4
CCC(C)NC(=O)CSc1ccc(S(=O)(=O)N2CCN(Cc3ccccc3)CC2)cn1 (stereo unspecified)	9.28µM*	?	·	·	0.8%	·

Screening results deposited in PubChem by National Center for Advancing Translational Sciences (NCATS).
